Source: PubChem BioAssay (NCATS)
Inconclusive results are not listed. Activity calls are given as the source filed them. The call rests on the fitted dose curve; in most records, active means well fitted curve in the direction sought with a large enough effect; inconclusive means small, poorly fitted or top-dose-only effect, or another doubt; inactive means no such curve, though single readings can be large; an effect the other way counts as inactive or inconclusive.

How the values were obtained:
[1] = qHTS to identify inhibitors of the type 1 interferon - major histocompatibility complex class I in skeletal muscle: primary screen against the NCATS Pharmaceutical Collection (AID 1347407);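 further: luminescence of HiBiT knocked into endogenous HLA-B as interferon-induced MHC class I level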
Outline: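 Compounds […] were added to CRISPR-engineered HLA-B-HiBiT C25cl48 human myoblasts with 4.0 ng/ml IFN-beta. After 24 hrs at 37 C, cells were lysed and HiBiT luminescence measured.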

[2] = target: Protein phosphatase 1D (Homo sapiens) (UniProt O15297); experiment: RapidFire Mass Spectrometry qHTS Assay for Modulators of WT P53-Induced Phosphatase 1 (WIP1) (AID 1347424);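 further: amount of dephosphorylated VEPPL-S-QETFS peptide product formed by WIP1; series mostly up to about 63 µM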
Outline: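 10 nM WIP1 preincubated with compounds 1 hr at room temperature in pH 7.5 Tris buffer with 30 mM MgCl2, 1 mM TCEP; 2 uM VEPPL-pS-QETFS phosphopeptide for 5 min, formic acid quench; dephosphorylated product quantified by RapidFire MS against labelled standard.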

[3] = target: Protein phosphatase 1D (Homo sapiens) (UniProt O15297); experiment: Rhodamine-PBP qHTS Assay for Modulators of WT P53-Induced Phosphatase 1 (WIP1) (AID 1347425)
Outline: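 The read-out is the change in Rhodamine-PBP fluorescence (f1 - f0, ex 525/em 598 nm) as Pi is released, read each minute for 11 min. Final reaction: 5 nM WIP1, 10 uM phosphopeptide VEPPL-pS-QETFS, 10 uM Rh-PBP, 50 mM Tris-HCl pH 7.5, 30 mM MgCl2. Compound was preincubated with enzyme for 1 hour at room temperature.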

[4] = Primary qHTS for inhibitors of La Crosse Virus (LACV) - induced cell death in SH-SY5Y cells (AID 1508616);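 further: top concentration of the series differs between compounds; higher means more rescue of cells from virus-induced death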
Outline: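 Readout was luminescence from ATPLite 1step added after a 6-day LACV infection (0.01 MOI) of SH-SY5Y cells that had received pin-transferred compound 24 hr after seeding.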

[5] = target: Calcium and integrin-binding protein 1 (Homo sapiens) (UniProt Q99828); experiment: Primary qHTS for Identification of Calcium Integrin Binding Protein 1 (CIB1) Competitor (AID 1508620);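 further: GST tagged CIB1 binding a fluorescein labelled alphaIIb integrin peptide tracer; top concentration of the series differs between compounds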
Outline: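 Fluorescence polarization competition: GST-tagged CIB1 (1 uM final) preincubated with compound 15 min at room temperature, then FITC-labelled alphaIIb peptide (100 nM final) added. After 15 min at room temperature, polarization read at Ex 480/Em 540.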

Measured: Potency

Sequence of Protein phosphatase 1D (Homo sapiens) (O15297 whole entry, looked up): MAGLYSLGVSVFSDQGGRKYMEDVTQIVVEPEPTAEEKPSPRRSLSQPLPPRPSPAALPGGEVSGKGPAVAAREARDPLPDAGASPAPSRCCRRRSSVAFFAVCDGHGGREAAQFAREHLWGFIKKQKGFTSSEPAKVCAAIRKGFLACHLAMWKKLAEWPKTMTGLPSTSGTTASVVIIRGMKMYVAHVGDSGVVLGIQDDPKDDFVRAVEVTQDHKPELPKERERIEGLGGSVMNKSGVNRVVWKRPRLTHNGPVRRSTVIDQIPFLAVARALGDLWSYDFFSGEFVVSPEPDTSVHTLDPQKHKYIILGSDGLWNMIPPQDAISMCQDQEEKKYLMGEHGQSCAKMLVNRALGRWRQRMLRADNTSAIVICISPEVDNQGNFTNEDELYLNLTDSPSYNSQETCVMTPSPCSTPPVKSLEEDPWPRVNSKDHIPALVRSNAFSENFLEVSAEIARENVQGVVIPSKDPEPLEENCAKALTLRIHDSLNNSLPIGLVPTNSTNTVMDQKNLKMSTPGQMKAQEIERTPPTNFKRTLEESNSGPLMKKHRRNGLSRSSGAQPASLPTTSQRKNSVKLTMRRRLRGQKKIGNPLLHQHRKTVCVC
Sequence of Calcium and integrin-binding protein 1 (Homo sapiens) (Q99828 whole entry, looked up): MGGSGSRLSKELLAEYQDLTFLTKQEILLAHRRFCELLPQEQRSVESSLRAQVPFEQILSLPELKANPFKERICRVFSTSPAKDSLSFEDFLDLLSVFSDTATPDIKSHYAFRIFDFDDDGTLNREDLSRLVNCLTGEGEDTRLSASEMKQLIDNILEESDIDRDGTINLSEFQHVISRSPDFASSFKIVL

CCCCCCn1c(=O)c2c(ncn2C)n(C)c1=O
inactive: all assays above

C#Cc1ccc(-c2ccccc2F)cc1
inactive: all assays above

CC(=O)c1ccc(O)c(C(N)=O)c1
inactive: all assays above

CCN(CC)CCN
inactive: all assays above

CN1C(=O)CC(C)(c2ccccc2)C1=O (stereo not given)
inactive: all assays above

O=C(CO)[C@@H](O)[C@H](O)[C@@H](O)CO
inactive: all assays above

Nc1ccc(C(=O)OCC(O)CO)cc1 (stereo not given)
inactive: all assays above

Nc1nc(=O)n([C@@H]2O[C@H](CO)[C@@H](O)[C@@H]2F)cc1I
inactive: all assays above

CCOC(=O)C(=O)CCc1ccccc1
inactive: all assays above

Clc1ccc2c(c1)Nc1ccccc1S2
inactive: all assays above

O=c1[nH]c(=O)n([C@H]2O[C@H](CO)[C@@H](O)[C@@H]2O)cc1/C=C\Br
inactive: all assays above

CCC(C(=O)OCCN1CCOC(c2ccccc2)C1C)c1ccccc1 (stereo not given)
inactive: all assays above

COC(=O)/C=C(/C)N
inactive: all assays above

CCOC(=O)O[C@]1(C(=O)OCCl)CC[C@H]2[C@@H]3CCC4=CC(=O)C=C[C@]4(C)[C@H]3[C@@H](O)C[C@@]21C
inactive: all assays above

CN1N=C(C(N)=O)CCC1=O
inactive: all assays above

O=C1Nc2cc(Cl)ccc2Oc2ccccc21
inactive: all assays above

CCOC(=O)CN1CCCC1=O
inactive: all assays above

C[C@H]1C[C@H]2[C@@H]3CCC4=CC(=O)C=C[C@]4(C)[C@H]3C(=O)C[C@]2(C)[C@@]1(O)C(=O)CO
inactive: all assays above

CN(C)CCOC1=Cc2ccccc2Sc2ccc(Cl)cc21
inactive: all assays above

CC(CC1c2ccccc2CCc2ccccc21)CN(C)C (stereo not given)
inactive: all assays above

Cc1[nH]cnc1-c1ccc(Cl)cc1
inactive: all assays above

Oc1cccc2[nH]ccc12
inactive: all assays above

CCC[C@H](N[C@@H](C)C(=O)N1[C@H](C(=O)O)C[C@@H]2CCCC[C@@H]21)C(=O)OCC
inactive: all assays above

O=C(c1ccco1)N1CCNCC1
inactive: all assays above

O=C(c1ccccc1)c1ccccc1
inactive: all assays above

COC(=O)c1cc(S(N)(=O)=O)ccc1OC
inactive: all assays above

CCCC(=O)Nc1ccc(O)c(C(C)=O)c1
inactive: all assays above

CC(C)OP(=O)(CP(=O)(OC(C)C)OC(C)C)OC(C)C
inactive: all assays above

CCN(CC)C(=O)C1CN2CCc3cc(OC)c(OC)cc3C2CC1OC(C)=O (stereo not given)
inactive: all assays above

Nc1nnnn1-c1ccccc1
inactive: all assays above

CC(=O)N[C@@H](CCC(N)=O)C(=O)O
inactive: all assays above

CSCC[C@H](NC(=O)[C@H](Cc1c[nH]c2ccccc12)NC(=O)CCNC(=O)OC(C)(C)C)C(=O)N[C@@H](CC(=O)O)C(=O)N[C@@H](Cc1ccccc1)C(N)=O
inactive: all assays above

C#CC(C)(CC)OC(=O)c1ccccc1C(=O)O (stereo not given)
inactive: all assays above

N#CC1(c2ccc(F)cc2)CCC(=O)CC1
inactive: all assays above
